# Laboratory results: PubChem BioAssay (EPA / NIEHS)
# Calls of active or inactive are those of the source. The calls were made as follows: active = hit-call score of the fitted dose curve at least 0.9, where 1 is the maximum; inactive = score below 0.9.
# Read-out: matrix metalloproteinase-10 (MMP10), MMP10 (gene 4319)
# Assay: LTEA_HepaRG_MMP10: Life Technologies and Expression Analysis (LTEA) Assay for matrix metalloproteinase-10 (MMP10) using HepaRG (AID 2283517)
# Conditions: mRNA level, 48 h; actives raise or lower the signal
# Method in brief: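 Differentiated HepaRG cells in serum-free induction medium exposed 48 h in duplicate to 8-point half-log series up to 100 uM in 0.5% DMSO. mRNA quantified by qRT-PCR, normalised to ACTB, GAPDH, POLR2A; bidirectional fit versus DMSO.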
SMILES,outcome,AC50
NC=O,inactive,
O=C1c2c(O)cccc2Cc2cccc(O)c21,inactive,
O=C(O)c1cccnc1,inactive,
CC(=O)[C@@]1(O)CC[C@H]2[C@@H]3CCC4=CC(=O)CC[C@]4(C)[C@H]3CC[C@@]21C,inactive,
CCc1nc(N)nc(N)c1-c1ccc(Cl)cc1,inactive,
O=Cc1ccccc1C=O,inactive,
O=C1CCCCC1,inactive,
CCN(CC)CCOc1ccc(C(=C(Cl)c2ccccc2)c2ccccc2)cc1,,28.8 µM (active)
CN(C)C(=O)NC1(c2ccccc2)CCN(CCC[C@]2(c3ccc(Cl)c(Cl)c3)CCCN(C(=O)c3ccccc3)C2)CC1,,19.4 µM (active)
N[C@@H](Cc1c[nH]c2ccccc12)C(=O)O,inactive,
CCCCCCC(CCCCCCCCCCC(=O)OCC(COC(C)=O)OC(C)=O)OC(C)=O (configuration not stated),inactive,
O=C(O)CC(O)(CC(=O)O)C(=O)O,inactive,
Cc1ccc(C(C)(C)C)c(O)c1,inactive,
CCc1cc(C2=C(C(=O)O)N(c3ccccc3C(F)(F)F)S(=O)(=O)c3ccccc32)cc2c1OCO2,inactive,
CCOCCOCCO,inactive,
CC(N)=O,inactive,
C=CCCCCCCCCCCCC,inactive,
CSc1ccc(Oc2ccc(S(N)(=O)=O)cc2CN(C)C)cc1C,inactive,
CC(C)c1cccc(C(C)C)c1NC(=O)NS(=O)(=O)c1cc(C(C)(C)O)co1,inactive,
CCCCOC(=O)CCCCC(=O)OCCCC,inactive,
CC(C)(O)c1ccc(CNC(=O)c2cccnc2Oc2ccc(F)cc2)cc1,inactive,
Cc1c(C)c2c(c(C)c1O)CCC(C)(COc1ccc(CC3SC(=O)NC3=O)cc1)O2 (configuration not stated),,48.5 µM (active)
